From PubChem BioAssay
Calls of active or inactive are those of the source. Rule as the data show it, unless noted: active = inhibition above about 33%; inactive = the rest.

What was measured:
[1] = StAR promoter reporter inhibitors, counter-screen for LRH-1 inverse agonist project, cell-based, luminescence, high throughput (AID 651611; in the data active = inhibition above about 28%); conditions: StAR promoter luciferase reporter counterscreen, at 3.6 µM, hits give high values
[2] = molecular target: Nuclear receptor subfamily 5 group A member 2 (Homo sapiens) (UniProt O00482); assay: LRH-1 (NR5A2) inverse agonists, retest, confirmation, cell-based, luminescence (AID 651613; in the data active = inhibition above about 42%;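 also: HEK293T cells co-transfected with LRH-1 and StAR promoter luciferase reporter; 0% = vehicle wells and 100% = parental cells lacking receptor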); conditions: cell-based LRH-1 luciferase reporter, inverse agonism; at 3.6 µM; hits give high values
[3] = molecular target: Steroidogenic factor 1 (Homo sapiens) (UniProt Q13285); assay: SF1 (NR5A1) inverse agonists, counter-screen for LRH-1 inverse agonist project, cell-based, luminescence, high throughput (AID 651614; in the data active = inhibition above about 44%;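 also: cells cotransfected with StAR promoter reporter and SF1 expression vector; 0% = vehicle on cells with receptor and 100% = vehicle on cells lacking receptor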); conditions: cell-based SF1 luciferase reporter, at 3.6 µM, hits give high values
[4] = VP16 transactivation reporter inhibitors, counter-screen for LRH-1 inverse agonist project, cell-based, luminescence, high throughput (AID 651615); conditions: Gal4-VP16 luciferase reporter cells, at 3.6 µM, hits give high values

Sequence of Nuclear receptor subfamily 5 group A member 2 (Homo sapiens) (O00482 whole entry, looked up): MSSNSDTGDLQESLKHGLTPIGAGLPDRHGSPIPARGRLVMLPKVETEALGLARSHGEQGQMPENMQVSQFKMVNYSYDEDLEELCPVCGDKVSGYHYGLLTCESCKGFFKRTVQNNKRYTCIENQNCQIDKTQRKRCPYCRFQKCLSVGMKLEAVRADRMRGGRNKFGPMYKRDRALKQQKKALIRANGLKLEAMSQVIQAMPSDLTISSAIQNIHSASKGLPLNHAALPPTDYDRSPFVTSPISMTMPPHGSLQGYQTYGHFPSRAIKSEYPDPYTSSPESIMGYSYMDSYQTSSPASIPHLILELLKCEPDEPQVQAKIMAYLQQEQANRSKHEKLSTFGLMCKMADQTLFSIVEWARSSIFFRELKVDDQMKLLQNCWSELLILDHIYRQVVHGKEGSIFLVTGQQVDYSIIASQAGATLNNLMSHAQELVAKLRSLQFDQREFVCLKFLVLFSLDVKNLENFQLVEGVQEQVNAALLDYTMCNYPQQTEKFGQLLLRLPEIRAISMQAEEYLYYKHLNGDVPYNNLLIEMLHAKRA
Sequence of Steroidogenic factor 1 (Homo sapiens) (Q13285 whole entry, looked up, the tested form may be a part): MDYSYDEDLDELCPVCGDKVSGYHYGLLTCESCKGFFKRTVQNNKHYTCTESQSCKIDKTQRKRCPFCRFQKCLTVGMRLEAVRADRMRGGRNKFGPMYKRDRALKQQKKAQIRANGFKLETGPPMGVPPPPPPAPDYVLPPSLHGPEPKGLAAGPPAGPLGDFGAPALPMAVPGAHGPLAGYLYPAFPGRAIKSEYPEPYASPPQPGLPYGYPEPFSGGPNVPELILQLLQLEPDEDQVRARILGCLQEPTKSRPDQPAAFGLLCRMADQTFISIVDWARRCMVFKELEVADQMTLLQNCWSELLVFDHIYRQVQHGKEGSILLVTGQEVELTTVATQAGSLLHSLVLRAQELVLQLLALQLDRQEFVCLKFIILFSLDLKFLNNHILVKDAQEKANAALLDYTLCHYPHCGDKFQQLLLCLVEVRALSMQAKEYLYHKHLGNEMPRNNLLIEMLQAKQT

SMILES | inhibition [1] | inhibition [2] | inhibition [3] | inhibition [4]
CC(/C=C(\NC(=O)c1ccccc1)C(=O)N=Nc1c(O)[nH]c2ccc(C)cc12)=C\c1ccccc1 | 34.2% (active) | 31.7% (inactive) | 30.2% (inactive) | 14.1% (inactive)
Cc1ccc(S(=O)(=O)N2CCc3ccccc3CC2)cc1 | 39.2% (active) | 66.3% (active) | 56.7% (active) | 53.9% (active)
COC(=O)c1ccc(NC(=O)CSc2nn3c(=O)c(C)nnc3s2)cc1 | 5.82% (inactive) | 61.3% (active) | 56.4% (active) | -11.6% (inactive)
COc1cc(/C=N/NC(N)=S)ccc1OCC(=O)Nc1ccc(C)cc1 | -3.71% (inactive) | 48.1% (active) | 60% (active) | -1.66% (inactive)
COc1cc(C(=O)Nc2ccccc2C(=O)Nc2ccccn2)cc(OC)c1OC | 61.2% (active) | 45.9% (active) | 62.1% (active) | -2.31% (inactive)
N#Cc1cc(Br)ccc1N=C1CCCN1c1ccccc1 | 2.82% (inactive) | 44.5% (active) | 42.6% (inactive) | 0.34% (inactive)
COc1ccc(/C=N/NC(=O)c2[nH]c3ccc(Br)cc3c2-c2ccccc2)cc1 | 62.3% (active) | 42.6% (active) | 50.7% (active) | 32.6% (active)
Cc1cc(Br)ccc1NC(=O)CN1C(=O)C2CC=CCC2C1=O (stereo not given) | 7.07% (inactive) | 61.7% (active) | 44.1% (active) | -7.81% (inactive)
COc1cccc(C=Nc2ccc3c(c2)OCCO3)c1O | -5.52% (inactive) | -12% (inactive) | -7.99% (inactive) | -25.9% (inactive)
CCOC(=O)c1ccc(Nc2nc(-c3cccnc3)nc3ccccc23)cc1 | 44.5% (active) | 49.6% (active) | 41.1% (inactive) | 11.4% (inactive)
O=C(CCl)N1CCN(C(=O)C2COc3ccccc3O2)CC1 (stereo not given) | 18.7% (inactive) | 57.3% (active) | 57.3% (active) | -13.5% (inactive)
COc1c(/C=N/NC(N)=S)c(C)nn1-c1ccccc1 | 1.43% (inactive) | 39.5% (inactive) | 27.9% (inactive) | -8.71% (inactive)
C#Cc1cccc(Nc2nc(NCCOC)nc3ccsc23)c1 | 26.9% (inactive) | 47.1% (active) | 57.4% (active) | 5.35% (inactive)
Cc1onc(-c2ccccc2Cl)c1C(=O)O/N=C(\N)c1ccc([N+](=O)[O-])o1 | 10.8% (inactive) | 66.3% (active) | 62.5% (active) | -5.99% (inactive)
O=C(CSc1nncc(=O)[nH]1)Nc1cccc([N+](=O)[O-])c1 | 11.7% (inactive) | 57.3% (active) | 53.2% (active) | 8.83% (inactive)
COc1cc2c3c(cccc3c1)C(=O)N(CCN1CCCC1)C2=O | 12.7% (inactive) | 72.8% (active) | 49.7% (active) | 70.9% (active)
COc1ccc(NC(=O)CSc2nc(O)cc(=O)n2-c2ccccc2OC)cc1 | 4.7% (inactive) | 47.5% (active) | 38.3% (inactive) | 2.37% (inactive)
COc1ccc(NC(=O)CS(=O)(=O)c2ccc(C)cc2)c(OC)c1 | 17% (inactive) | 53.1% (active) | 56% (active) | -1.68% (inactive)
C=CCOc1ccccc1CN(C(=O)CCl)c1ccc2c(c1)OCO2 | 7.87% (inactive) | 68.8% (active) | 53.5% (active) | -54.5% (inactive)
CC1(C(=O)NCc2ccc3c(c2)OCO3)CCN1C(=O)Cc1ccc(Cl)cc1Cl (stereo not given) | 7.73% (inactive) | 56.5% (active) | 47% (active) | -2.52% (inactive)
Cn1cccc1C(=O)OCC(=O)N1CCN(c2ccccc2)CC1 | 2.85% (inactive) | 32.7% (inactive) | 35% (inactive) | -18.1% (inactive)
O=C(Nc1ccc(S(=O)(=O)N2CCOCC2)cc1)c1ccc([N+](=O)[O-])o1 | 17.6% (inactive) | 57.5% (active) | 65.2% (active) | -5.86% (inactive)
CCc1ccccc1NC(=O)CSc1nnc(Cn2nnc3ccccc32)n1C | 5.04% (inactive) | 53% (active) | 48.2% (active) | -5.32% (inactive)
Oc1c(Cl)cc(CN2CCOCC2)c2cccnc12 | 4.86% (inactive) | 18.4% (inactive) | 6.83% (inactive) | -5.55% (inactive)
Cc1ccc2[nH]c3c(c2c1)CCN1C(=O)OC(C)(C)C31C (stereo not given) | 10.6% (inactive) | 53.7% (active) | 49% (active) | -1.39% (inactive)
